For 17 compounds, growth results are on record in PubChem BioAssay (NCI).

Among the test systems are T-47D breast; BT-549 breast; MDA-MB-435 melanoma; SW-620 colon; MCF7 breast; HCT-116 colon; HCC-2998 colon; KM12 colon.
What all share (assay): NCI-60 one-dose screen, 48 h (100 = growth as untreated, 0 = no growth, -100 = all killed)
Common to all, as to conditions: 10 µM unless noted

Molecules are shown by their SMILES. About 83,000 compounds went through this panel and 20% of them were active in at least one assay; those are over-represented in the sample as a whole.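 In brief: 96-well plates, 48 h treatment, single concentration, percent growth endpoint.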 Unmarked numbers belong to inactive results. Calls of active or inactive are those of the source. How the source made its calls: active means growth percent below 10; inactive means the rest.

Consider `CC(=O)N1N=C(c2ccc(Nc3nc(Nc4ccc(F)cc4)nc(Nc4ccc(Cl)cc4)n3)cc2)CC1c1ccc(Cl)cc1` (stereo not given), for which the growth in the assay with T-47D breast was 68.1%; with BT-549 breast, 122%; in the assay on MDA-MB-435 melanoma it was 115%; in the assay on SW-620 colon it was 105%; in the assay on MCF7 breast, 91%; in the assay on HCT-116 colon, 86.4%. The growth with HCC-2998 colon was 96.8%; with KM12 colon, 108%.

For `c1ccc2cc(C[n+]3ccn(CCCCCCn4cc[n+](Cc5ccc6ccccc6c5)c4)c3)ccc2c1`, the growth is 38.5% in the assay with T-47D breast; 9.69% (active) with BT-549 breast; 59.2% in the assay with MDA-MB-435 melanoma; 95.5% in the assay on SW-620 colon; 49.8% with MCF7 breast; 45.2% in the assay on HCT-116 colon. Moreover, the growth with KM12 colon is 41.2%.

Take `CC1(C)C2CC1C1(/C=N/NC(N)=S)C(C2)C(C#N)(C#N)C1(C#N)C#N` (stereo not given): the growth is 64.1% in the assay with T-47D breast; 96.3% in the assay on BT-549 breast; 88.6% in the assay on MDA-MB-435 melanoma; 50% in the assay with SW-620 colon; 59.2% in the assay with MCF7 breast; 40.7% in the assay with HCT-116 colon. The growth in the assay on KM12 colon is 95.7%.

On to `O=C1c2cccc3cccc(c23)C(=O)N1N1C(=O)c2cccc3c(NC4CCCCC4)ccc(c23)C1=O`, for which the growth in the assay with T-47D breast is 88.4%; in the assay on BT-549 breast it was 97.8%; in the assay on MDA-MB-435 melanoma, 102%; with SW-620 colon, 98.7%; with MCF7 breast, 88.8%; in the assay on HCT-116 colon, 98.9%. Also, the growth in the assay with KM12 colon is 99.5%.

Take `CCOC(=O)Cn1c(=O)c2c(c3ccccc3n2C)n2nnc(-c3ccccc3)c12`: the growth in the assay with T-47D breast is 104%; in the assay on BT-549 breast, 114%; in the assay on MDA-MB-435 melanoma, 113%; in the assay on SW-620 colon it was 109%; in the assay with MCF7 breast it was 75.1%; in the assay with HCT-116 colon, 90%. Besides, in the assay with KM12 colon, the growth is 104%.

`c1ccc2c(c1)Nc1ccncc1S2`: the growth with T-47D breast was 95.3%; in the assay with BT-549 breast, 75%; in the assay on MDA-MB-435 melanoma it was 121%; in the assay with SW-620 colon, 92.5%; in the assay with MCF7 breast, 100%; in the assay with HCT-116 colon, 82%. In addition, the growth with KM12 colon is 103%.

As to `O=C(/C=C/c1cccc2ccccc12)c1ccc(NC(=O)c2ccccc2CN2C(=O)c3ccccc3C2=O)cc1`, the growth was 71% in the assay on T-47D breast; 68.8% in the assay on BT-549 breast; 6.48% (active) in the assay on MDA-MB-435 melanoma; 33.2% in the assay with SW-620 colon; 56.7% in the assay with MCF7 breast; 39.3% in the assay with HCT-116 colon. For the same compound, the growth with KM12 colon is 40.6%.

Regarding `Cc1nc2ccccc2c(/C=C/c2ccc(Cl)cc2)c1C(=O)/C=C/c1ccc(C(F)(F)F)cc1`, the growth is -18.2% (active) in the assay with T-47D breast; -51.7% (active) in the assay with BT-549 breast; -95.4% (active) in the assay on MDA-MB-435 melanoma; -57.5% (active) in the assay with SW-620 colon; -29.6% (active) with MCF7 breast; -53.6% (active) in the assay with HCT-116 colon. Moreover, in the assay on KM12 colon, the growth was -74.1% (active).

In the case of `N#Cc1ccc(NC(=O)c2sc3nc4c(cc3c2N)C(=O)CCC4)cc1`, the growth is 95.9% with T-47D breast; 108% in the assay on BT-549 breast; 97.4% in the assay on MDA-MB-435 melanoma; 98.1% in the assay with SW-620 colon; 97.4% with MCF7 breast; 108% in the assay with HCT-116 colon. Moreover, the growth in the assay on KM12 colon is 101%.

For the compound `C/C(=N/NC(N)=S)c1sc(Nc2cccc(Cl)c2)nc1C`, the growth with T-47D breast was 30.9%; with BT-549 breast, 84.1%; in the assay on MDA-MB-435 melanoma it was 84.5%; with SW-620 colon, 81.8%; in the assay with MCF7 breast, 76.1%; in the assay on HCT-116 colon, 74.4%. The growth in the assay with KM12 colon is 87.8%.

For `CCC12CCC[N+]3([O-])CCC4(C(=Nc5ccccc54)C(O)(C(=O)OC)C1)C23` (stereo not given), the growth in the assay on T-47D breast is 94.8%; in the assay on BT-549 breast it was 102%; with MDA-MB-435 melanoma, 112%; in the assay with SW-620 colon, 95.4%; with MCF7 breast it was 116%; in the assay with HCT-116 colon, 94.5%. Also, the growth in the assay on KM12 colon was 99.6%.

On to `CCCCOc1ccc(/C=N/NC(N)=S)cc1`, for which the growth is 23.8% in the assay with T-47D breast; 73.6% with BT-549 breast; 85.5% in the assay with MDA-MB-435 melanoma; 73.3% in the assay with SW-620 colon; 61.7% in the assay with MCF7 breast; 67.8% with HCT-116 colon. Further, in the assay on KM12 colon, the growth is 69.2%.

Regarding `C=C(C)[C@@H]1CC[C@]2(N=C=O)CC[C@]3(C)[C@H](CC[C@@H]4[C@@]5(C)Cc6c([nH]c7ccccc67)C(C)(C)[C@@H]5CC[C@]43C)[C@@H]12`, the growth with T-47D breast was 62.4%; in the assay with BT-549 breast, 84.3%; in the assay on MDA-MB-435 melanoma it was 86.4%; in the assay on SW-620 colon, 78%; in the assay with MCF7 breast, 39.5%; in the assay on HCT-116 colon, 11.6%. Further, in the assay with KM12 colon, the growth is 70.5%.

`COc1ccc2c(c1)c(-c1nn3cc(-c4cccs4)nc3s1)cn2C`: the growth in the assay on T-47D breast was 43.6%; in the assay with BT-549 breast, 101%; in the assay on MDA-MB-435 melanoma it was 87.6%; in the assay with SW-620 colon, 82.3%; with MCF7 breast it was 60.4%; with HCT-116 colon, 82.8%. The growth in the assay with KM12 colon is 70.4%.

Turning to `CC(=O)CC(c1ccccc1)c1c(C)[nH]c2ccccc12` (stereo not given), the growth in the assay on T-47D breast is 99.5%; in the assay with BT-549 breast, 112%; with MDA-MB-435 melanoma, 100%; with SW-620 colon, 92.1%; with HCT-116 colon it was 89.6%; in the assay on HCC-2998 colon, 110%. For the same compound, the growth in the assay on KM12 colon was 100%.

Consider `C#Cc1cccc(NC(=O)Nc2ccccc2NC(=O)CCl)c1`, for which the growth with T-47D breast is 1.49% [8.25 µM] (active); with BT-549 breast, -27% [8.25 µM] (active); in the assay on MDA-MB-435 melanoma, -68.7% [8.25 µM] (active); with SW-620 colon it was -5.75% [8.25 µM] (active); in the assay with HCT-116 colon it was 0.401% [8.25 µM] (active); in the assay with HCC-2998 colon, -29.4% [8.25 µM] (active). The growth in the assay on KM12 colon was -37.6% [8.25 µM] (active).

For `Cc1ccc(/C=C2\Oc3ccc(O)c(O)c3C2=O)cc1`, the growth with T-47D breast is 47.3%; with BT-549 breast, 43.1%; in the assay on MDA-MB-435 melanoma, 82.4%; in the assay with SW-620 colon, 30.7%; in the assay on MCF7 breast, 31.6%; with HCT-116 colon, 17.8%. In the assay with KM12 colon, the growth is 77%.
